The test system of assay [1] is zebrafish Estrogen Receptor (ESR2B), gene 317733. As to the kind of experiment: ATG_zfER2b_XSP1: Attagene TRANS-FACTORIAL Multi-Species (XSP1) HepG2 Assay for zebrafish Estrogen Receptor (ESR2B) (AID 2283773). In outline:
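Multiplexed TRANS format in transfected HepG2 liver cells, chimeric NR-Gal4 from zebrafish ESR2B. 24 h dosing; medium contains 3 nM 6-alpha-fluorotestosterone. mRNA induction by RT-PCR/CE, positive direction vs DMSO.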

Assay [2] has as its system frog Estrogen Receptor (ESR2), gene 100174814. Nature of the assay: ATG_frER2_XSP1: Attagene TRANS-FACTORIAL Multi-Species (XSP1) HepG2 Assay for frog Estrogen Receptor (ESR2) (AID 2283774). In outline:
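HepG2, transient MRTU transfection (GAL4-UAS reporters, exogenous NR-Gal4 chimeras); 24 h compound exposure; 3 nM 6α-fluorotestosterone co-added; total RNA → RT-PCR → 6-FAM primer extension → HpaI → CE. Positive direction vs DMSO.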

The subject of assay [3] is zebrafish Estrogen Receptor (ESR2A), gene 317734. Nature of the assay: ATG_zfER2a_XSP1: Attagene TRANS-FACTORIAL Multi-Species (XSP1) HepG2 Assay for zebrafish Estrogen Receptor (ESR2A) (AID 2283778). In outline: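 Transient transfection of HepG2 (human liver) with MRTU constructs; chemical dosing for 24 h; medium contained 3 nM 6-alpha-fluorotestosterone to partly stimulate AR. RT-PCR/CE fluorescence of reporter transcripts; positive direction vs DMSO.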

The target in assay [4] is chicken Estrogen Receptor (ESR1), ESR1 (gene 396099) (UniProt P06212). As to the kind of experiment: ATG_chERa_XSP1: Attagene TRANS-FACTORIAL Multi-Species (XSP1) HepG2 Assay for chicken Estrogen Receptor (ESR1) (AID 2283779). The method in brief: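 Read-out: fluorescent reporter mRNA fragments resolved by capillary electrophoresis after RT-PCR and HpaI digestion. Transfected HepG2 cells carried chimeric NR-Gal4 constructs, were dosed 24 h with 3 nM 6-alpha-fluorotestosterone added, and activity was fitted upward relative to DMSO.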

Assay [5] deals with Estrogen receptor (Homo sapiens) (UniProt P03372). Nature of the assay: ATG_hERa_XSP1: Attagene TRANS-FACTORIAL Multi-Species (XSP1) HepG2 Assay for human Estrogen Receptor (ESR1) (AID 2283780). In outline: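 Reporter transcripts from multiplexed GAL4-UAS units driven by NR-Gal4 chimeras in transiently transfected HepG2 were measured by RT-PCR with capillary electrophoresis 24 h post-dose, with 3 nM 6-alpha-fluorotestosterone present; gain-of-signal relative to DMSO.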

Assay [6] relates to turtle Estrogen Receptor (ESR1), gene 101933533. As to the kind of experiment: ATG_trERa_XSP1: Attagene TRANS-FACTORIAL Multi-Species (XSP1) HepG2 Assay for turtle Estrogen Receptor (ESR1) (AID 2283781). The method in brief: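 Transfect HepG2 with reporter units → dose chemical 24 h (medium has 3 nM 6-alpha-fluorotestosterone) → isolate RNA, RT-PCR → FAM primer extension, HpaI digest → capillary electrophoresis; gain of signal vs DMSO.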

Assay [7] can be described thus: ACEA_ER_AUC_viability: ACEA Biosciences xCELLigence Real-Time Cell Analysis on Estrogen Receptor Agonism for Viability (AID 2283782).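 Also: hit means loss of impedance signal meaning reduced cell growth or viability.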 The method in brief:
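Read-out: real-time electrical impedance (RT-CES) area under curve, loss of signal taken as reduced viability, normalized to DMSO baseline. T-47D cells, charcoal-stripped serum medium, compounds up to 100 uM final, continuous exposure, 80 h.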

Assay [8] in a line: ACEA_AR_agonist_AUC_viability: ACEA Biosciences xCELLigence Real-Time Cell Analysis on Androgen Receptor Agonism for Viability (AID 2283775). The method in brief: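 Viability endpoint from xCELLigence impedance in 22Rv1 prostate cells at 80 h. Eight-point series, 100 uM maximum final.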
A short description of assay [9]: ACEA_AR_antagonist_AUC_viability: ACEA Biosciences xCELLigence Real-Time Cell Analysis on Androgen Receptor Antagonism for Viability (AID 2283776).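 Also: area under impedance growth curve at 80 h after dosing as viability; hits lower the growth signal relative to DMSO meaning cytotoxicity.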 In outline: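 22Rv1 human prostate cancer cells were seeded on electrode plates, monitored overnight, then exposed to eight 1:4 dilutions from 100 uM final. Impedance-based growth kinetics at 80 h gave an AUC viability endpoint normalized to DMSO.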

Assay [10] has as its system frog Estrogen Receptor (ESR1), gene 398734. As to the kind of experiment: ATG_frER1_XSP1: Attagene TRANS-FACTORIAL Multi-Species (XSP1) HepG2 Assay for frog Estrogen Receptor (ESR1) (AID 2283777). In outline:
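Transient MRTU transfection, HepG2 (human liver); 24 h dosing, 3 nM 6α-fluorotestosterone co-added; RNA → RT-PCR → 6-FAM labeling → CE; upward activity vs DMSO.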

The values below come from PubChem BioAssay (EPA / NIEHS).

The structures appear in SMILES notation. “And” between values parts separate entries of the source, which are not always exact repeats. Equal values may be shown once. Results filed as inconclusive are left out. The source holds several records for some structures; these can differ, active in one and inactive in another. The source made the active and inactive calls. The calls were made as follows: active = hit-call score of the fitted dose curve at least 0.9, where 1 is the maximum; inconclusive = response in the unintended direction; inactive = score below 0.9.

Estrogen receptor (Homo sapiens), sequence (P03372 whole entry, looked up, the tested form may be a part): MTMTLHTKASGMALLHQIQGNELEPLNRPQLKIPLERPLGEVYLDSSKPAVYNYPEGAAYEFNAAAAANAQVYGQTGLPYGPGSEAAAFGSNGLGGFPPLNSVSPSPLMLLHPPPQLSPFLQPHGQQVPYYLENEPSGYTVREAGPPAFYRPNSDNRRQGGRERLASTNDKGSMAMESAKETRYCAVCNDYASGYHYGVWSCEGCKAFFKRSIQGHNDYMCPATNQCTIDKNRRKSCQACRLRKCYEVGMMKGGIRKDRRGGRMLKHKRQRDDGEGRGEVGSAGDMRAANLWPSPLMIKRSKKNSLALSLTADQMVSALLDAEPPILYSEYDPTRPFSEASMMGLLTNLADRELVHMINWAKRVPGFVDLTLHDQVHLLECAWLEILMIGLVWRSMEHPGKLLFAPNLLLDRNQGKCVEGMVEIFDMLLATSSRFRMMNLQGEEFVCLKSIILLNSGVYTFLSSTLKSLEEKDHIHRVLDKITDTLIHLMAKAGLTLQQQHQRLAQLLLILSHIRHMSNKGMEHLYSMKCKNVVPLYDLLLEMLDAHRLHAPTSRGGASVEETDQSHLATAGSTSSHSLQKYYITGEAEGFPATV
chicken Estrogen Receptor (ESR1), ESR1 (gene 396099), sequence (P06212 whole entry, looked up, the tested form may be a part): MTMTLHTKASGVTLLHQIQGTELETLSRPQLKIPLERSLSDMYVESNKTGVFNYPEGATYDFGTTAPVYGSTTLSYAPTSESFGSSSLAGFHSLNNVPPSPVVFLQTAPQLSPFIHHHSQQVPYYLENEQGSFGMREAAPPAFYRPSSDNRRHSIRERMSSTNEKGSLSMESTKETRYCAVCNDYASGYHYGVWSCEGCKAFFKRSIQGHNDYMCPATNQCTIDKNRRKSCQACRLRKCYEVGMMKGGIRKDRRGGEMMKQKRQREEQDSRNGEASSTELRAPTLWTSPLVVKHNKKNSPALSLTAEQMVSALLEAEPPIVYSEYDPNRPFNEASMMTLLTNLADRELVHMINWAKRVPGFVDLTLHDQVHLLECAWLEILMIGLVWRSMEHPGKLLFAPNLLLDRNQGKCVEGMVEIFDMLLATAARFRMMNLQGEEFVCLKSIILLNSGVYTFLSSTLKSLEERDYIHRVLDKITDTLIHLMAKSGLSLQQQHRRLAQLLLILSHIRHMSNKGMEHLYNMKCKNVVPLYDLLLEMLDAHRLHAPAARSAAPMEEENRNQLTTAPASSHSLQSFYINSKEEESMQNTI

For the compound `OC(c1ccc(Cl)cc1)(c1cncnc1)c1ccccc1Cl` (stereo unspecified), the half-maximal activity concentration (AC50) (usually the concentration at which the activity in the assay is half-maximal) in assay [1] is 8.4 µM (active); in assay [2] it was 4.32 µM (active); in assay [3] it was 4.49 µM (active); in [4], 2.36 µM (active); in [5] it was 2.22 µM (active); in assay [6], 2.12 µM (active). Moreover, the compound was called inactive in assay [7].
On to `COP(N)(=O)SC` (stereo unspecified), for which the compound was called inactive in assay [8] and in assay [9].
On to `CCc1nn(C)c(C(=O)NCc2ccc(C(C)(C)C)cc2)c1Cl`, for which the call in assay [7] was inactive.
Take `CCCN(CCC)c1c([N+](=O)[O-])cc(S(N)(=O)=O)cc1[N+](=O)[O-]`: the AC50 in assay [1] was 14.2 µM (active); in assay [2] it was 11.2 µM (active); in assay [10] it was 12.7 µM (active); in assay [3] it was 33.4 µM (active); in assay [4], 16.2 µM (active); in assay [5], 13.2 µM (active). The AC50 is 33.4 µM (active) in assay [6]; 24 µM (active) and 82.5 µM (active) and 21.4 µM (active) in assay [7]. Further, the compound was called inactive in assay [7].
With `CO/C=C(/C(=O)OC)c1ccccc1Oc1cc(Oc2ccccc2C#N)ncn1`, the outcome in [2], in assay [4], in [5] and in assay [6] was inactive.
Take `CS/C(C)=N/OC(=O)N(C)SN(C)C(=O)O/N=C(\C)SC`: the AC50 in [9] was 77.9 µM (active); in assay [7], 24.8 µM (active).
As to `C=CCC1=C(C)[C@@H](OC(=O)[C@@H]2[C@@H](C=C(C)C)C2(C)C)CC1=O`, in [7], the half-maximal activity concentration (AC50) was 89.8 µM (active).
`CCNc1nc(Cl)nc(NC(C)C)n1`: the outcome in [7] was inactive.
Turning to `COC(=O)c1ccccc1C(=O)OC`, the outcome in assay [7] was inactive.
With `CCCC1COC(Cn2cncn2)(c2ccc(Cl)cc2Cl)O1` (stereo unspecified), the AC50 in assay [1] was 27.6 µM (active); in assay [2], 27 µM (active); in [7] it was 92.1 µM (active). Moreover, the compound was classed as inactive in [10], in assay [3], in assay [4], in [5] and in [6].
As for `CC(C)Oc1cc(-n2nc(C(C)(C)C)oc2=O)c(Cl)cc1Cl`, the AC50 in assay [1] is 29.6 µM (active); in [2], 33.5 µM (active); in assay [10], 7.92 µM (active); in assay [4] it was 27.2 µM (active); in assay [5], 6.88 µM (active); in [6], 20.8 µM (active). Moreover, the AC50 in [7] was 81.9 µM (active). Also, the result in assay [3] was inactive.
In the case of `COc1ccc(C(c2ccc(OC)cc2)C(Cl)(Cl)Cl)cc1`, the AC50 in assay [1] was 1.08 µM (active); in assay [2], 1.09 µM (active); in [10], 0.368 µM (active); in assay [4] it was 1.97 µM (active); in assay [5], 0.821 µM (active); in assay [6], 1.32 µM (active). Also, the AC50 in [7] was 88.6 µM (active). Moreover, in [3], the compound was called inactive.
Take `O=C(O)c1nc(Cl)ccc1Cl`: in assay [7], the result was inactive.
`CNC(=S)S`: in [7], the result was inactive.
Take `CCOP(=S)(OCC)SCn1c(=O)oc2cc(Cl)ccc21`: in assay [1], the AC50 is 24.5 µM (active).
For the compound `CC1COC(Cn2cncn2)(c2ccc(Oc3ccc(Cl)cc3)cc2Cl)O1` (stereo unspecified), the half-maximal activity concentration (AC50) in assay [9] is 30.3 µM (active); in assay [7], 83.2 µM (active).
`CCOc1cc(Oc2ccc(C(F)(F)F)cc2Cl)ccc1[N+](=O)[O-]`: in assay [9], the AC50 is 12.9 µM (active).
Turning to `Oc1ccccc1-c1ccccc1`, the AC50 in [7] is 78 µM (active).
Regarding `COP(=S)(OC)Oc1nc(Cl)c(Cl)cc1Cl`, the AC50 in assay [1] is 46.6 µM (active); in assay [2], 61.6 µM (active); in assay [10], 31 µM (active); in assay [4], 27.8 µM (active); in [5], 27.1 µM (active); in [6], 27.9 µM (active). Also, the AC50 in assay [7] is 79 µM (active).
Consider `CCCCC(CC)COC(=O)c1ccccc1C(=O)OCC(CC)CCCC` (stereo unspecified), for which the AC50 in [1] was 16.1 µM (active). Further, the result in assay [2], in [10], in assay [4], in [5], in assay [6] and in [7] was inactive.
For `C=CCC1=C(C)C(OC(=O)C2C(C=C(C)C)C2(C)C)CC1=O` (stereo unspecified), in assay [7], the AC50 is 87.8 µM (active) [middle of 5 runs] and the compound was called inactive.
Consider `CCCCOC(=O)c1ccccc1C(=O)OCCCC`, for which the AC50 in assay [1] was 24.6 µM (active); in [4], 26.7 µM (active); in [5], 19.9 µM (active); in assay [7], 78.3 µM (active). The result in assay [10], in [6] and in assay [7] was inactive.
On to `Fc1ccc(Oc2ccnc3cc(Cl)cc(Cl)c23)cc1`, for which the figures for the AC50 in assay [9] and in [7] were 60 µM (active) and 80.2 µM (active), respectively.
Take `CCOC(=O)C(Cl)Cc1cc(-n2nc(C)n(C(F)F)c2=O)c(F)cc1Cl` (stereo unspecified): the result in assay [7] was inactive.
On to `O=C(Nc1ccccc1)Nc1ccnc(Cl)c1`, for which the AC50 in assay [9] was 30.8 µM (active); in [7] it was 81.3 µM (active).
On to `CCON=C(CC)C1=C(O)CC(c2c(C)cc(C)cc2C)CC1=O` (stereo unspecified), for which the compound was classed as inactive in assay [7].
Take `C=CC1(C)OC(=O)N(c2cc(Cl)cc(Cl)c2)C1=O` (stereo unspecified): the AC50 in assay [1] is 168 µM (active); in [4], 59.9 µM (active); in assay [5], 100 µM (active); in [6] it was 100 µM (active). Also, the compound was called inactive in [2], in [10], in [3] and in [7].
`C#CCOS(=O)OC1CCCCC1Oc1ccc(C(C)(C)C)cc1` (stereo unspecified): the AC50 in [1] was 80.1 µM (active); in assay [2] it was 25.8 µM (active); in assay [4] it was 26.8 µM (active); in [5], 5.29 µM (active); in assay [6], 44.3 µM (active); in assay [7], 87.4 µM (active). In addition, the outcome in assay [10] was inactive.
With `COC(=O)N(OC)c1ccccc1COc1ccn(-c2ccc(Cl)cc2)n1`, the compound was classed as inactive in assay [1], in [2], in [10], in [3], in [5] and in assay [6]. In addition, the half-maximal activity concentration (AC50) in assay [7] was 92.3 µM (active).
Consider `CN(C)C(=S)SSC(=S)N(C)C`, for which, in assay [7], the AC50 is 91 µM (active).
